# Source: publication PMC13423814
# What was measured:
# Histone H4 = Histone H4 (UniProt P62805)
# [1] = target: Heterogeneous nuclear ribonucleoprotein A/B (UniProt Q99729)
# [2] = target: Heterogeneous nuclear ribonucleoprotein A0 (UniProt Q13151)
# [3] = target: Heterogeneous nuclear ribonucleoprotein U (UniProt Q00839)
# [4] = target: Non-POU domain-containing octamer-binding protein (UniProt Q15233)
# [5] = target: Polypyrimidine tract-binding protein 1 (UniProt P26599)
# [6] = target: Heterogeneous nuclear ribonucleoproteins C1/C2 (UniProt P07910)
substance,measurement,setting,value
"SWI/SNF-related matrix-associated actin-dependent regulator of chromatin subfamily A member 2, P51531",listed as a hit,Histone H4,yes
"Heterogeneous nuclear ribonucleoproteins C1/C2, P07910",listed as a hit,[1],yes
same,listed as a hit,[2],yes
same,listed as a hit,[3],yes
same,listed as a hit,[4],yes
same,listed as a hit,[5],yes
"Heterogeneous nuclear ribonucleoprotein R, O43390",listed as a hit,[6],yes
